Screening data deposited in PubChem by The Scripps Research Institute Molecular Screening Center.
MITF inh: MITF inhibitors, primary screen, biochemical, AlphaScreen, human; AlphaScreen MITF homodimerization, bead proximity signal; inhibition, % at 2.6 µM; 0.91% of 650,000 active; AID 1259374, 2018; in the data active = inhibition above about 50%;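 note: 0% = vehicle wells with protein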
GPR151 ag: activators of human GPR151, primary screen, cell-based, PathHunter beta-arrestin, luminescence; activation, % at 11.2 µM; AID 1508602, 2020; PathHunter beta-arrestin GPR151 cells; G-protein coupled receptor 151 (Homo sapiens), Q8TDV0; 1% of 650,000 active; in the data active = activation above about 4.9%;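 note: 0% = median of compound wells and 100% = cells with positive control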
FBW7 act: FBW7 E3 ligase activators, primary screen, biochemical, AlphaScreen, human; F-box/WD repeat-containing protein 7 (Homo sapiens), Q969H0; AlphaScreen FBW7–phospho-cyclin E peptide binding, activator screen; normalized activity (activation), % at 26.1 µM; 0.13% of 650,000 active; AID 1259310, 2017; in the data active = normalized activity above about 1.9%;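 note: purified mutant Fbw7 with reduced substrate affinity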
Target sequence (Q969H0 whole entry, looked up): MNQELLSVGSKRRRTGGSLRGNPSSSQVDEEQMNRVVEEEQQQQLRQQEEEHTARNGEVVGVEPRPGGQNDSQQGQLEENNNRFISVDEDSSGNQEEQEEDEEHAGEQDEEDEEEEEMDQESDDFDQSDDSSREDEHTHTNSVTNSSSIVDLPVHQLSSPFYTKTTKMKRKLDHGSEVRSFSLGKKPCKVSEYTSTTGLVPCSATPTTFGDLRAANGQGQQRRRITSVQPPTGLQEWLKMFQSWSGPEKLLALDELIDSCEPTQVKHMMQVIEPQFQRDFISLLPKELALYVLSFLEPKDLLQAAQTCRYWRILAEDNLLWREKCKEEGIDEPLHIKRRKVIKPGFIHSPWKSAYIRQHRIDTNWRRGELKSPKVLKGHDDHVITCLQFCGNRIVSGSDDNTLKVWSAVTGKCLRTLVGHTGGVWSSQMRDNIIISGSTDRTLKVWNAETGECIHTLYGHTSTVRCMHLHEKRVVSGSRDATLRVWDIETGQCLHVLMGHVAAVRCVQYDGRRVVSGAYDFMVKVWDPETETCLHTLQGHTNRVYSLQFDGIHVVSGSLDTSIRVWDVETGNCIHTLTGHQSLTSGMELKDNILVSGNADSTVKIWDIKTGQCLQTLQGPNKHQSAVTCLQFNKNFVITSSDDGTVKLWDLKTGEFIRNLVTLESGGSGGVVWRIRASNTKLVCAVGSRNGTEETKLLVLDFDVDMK
TEAD-YAP block: TEAD-YAP interaction inhibition, primary screen, TEAD-YAP interaction inhibitor project, luminescence, HEK-TIYL cells; TEAD-Gal4/YAP UAS-luciferase luminescence; inhibition, % at 9.12 µM; 1.4% of 640,000 active; in the data active = inhibition above about 32%;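 note: 0% = median of test compound wells and 100% = reference inhibitor wells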
GPR151 confirm: GPR151 activators, triplicate retest, confirmation, cell-based, PathHunter beta-arrestin, luminescence | shares compounds with GPR151 ag | GPR151 PathHunter beta-arrestin cells, 90 min; % of EA-reagent control over plate median | activation, % at 11.2 µM | 6,700 tested, under 10 active | AID 1508609, 2020;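 active = mean percent activation across replicates above the confirmation screen cutoff of 4.91%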
GPR119 ag: GPR119 activators in beta-arrestin cells, counter-screen for GPR151 activator project, cell-based, PathHunter beta-arrestin, luminescence, triplicate. shares compounds with GPR151 ag. 90 min; 0 = compound-well median, 100 = enzyme-acceptor control. activation, % at 11.2 µM. 0.3% of 6,700 active. AID 1508611, 2020;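 active = mean percent activation in the counterscreen above 29.09%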;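 note: counterscreen on off-target GPR119 to flag nonselective hits from the GPR151 activator screen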
* marks the source's active call; other numbers are inactive results; . = no result given; ! = not confirmed by another sample. Shown are actives, neighbours in structure and some others; about 3.5% of the full set was active somewhere.

SMILES	MITF inh	GPR151 ag	FBW7 act	TEAD-YAP block	GPR151 confirm	GPR119 ag
CCOC(=O)c1cccc(NC(=O)n2ncc3cc(Cl)ccc32)c1	1.5	5.6*	-0.1	84.6*	0.4	-2.9
Nc1nn2c(=O)c3ccccc3nc2s1	5.3	0.6	0.0	-19.2	.	.
COc1ccc(NC(=O)COc2cccc(C)c2C)cc1	3.0	7.5*	0.2	-18.8	-0.3	14.2
O=C(C1CCC1)N1CCc2cc(S(=O)(=O)N3CCCc4ccccc43)ccc21	0.7	6.5*	0.1	-11.5	1.2	0.4
Nc1nn(S(=O)(=O)c2ccc(F)cc2)cc1-c1cccc(F)c1	17.7	1.3	0.0	-8.3	.	.
CC(=O)NCc1nc2ccccc2n1Cc1ccccc1Cl	6.3	-1.9	-0.2	-9.6	.	.
CCN1CCSc2ccc(C(=O)NCc3ccc(C)cc3)cc21	-7.0	6.4*	0.0	-5.7	-1.6	-20.3
O=C(CCCOc1ccc(Cl)cc1Cl)Nc1ncn[nH]1	-9.6	-0.5	-0.1	-6.8	.	.
COc1cccc(CN2CCC3(CC2)CC3C(=O)NCc2cccc(C(F)(F)F)c2)c1O (centres undefined)	-4.2	5.0*	-0.1	-2.8	0.9	12.9
O=C(Oc1cccc(OC(=O)c2ccccc2F)c1)c1ccccc1F	-7.0	5.6*	0.2	5.4	-0.1	-12.1
Nc1cccc(-c2ncc(C(=O)NCCN3CCOCC3)s2)c1	14.6	1.1	-0.1	-15.8	.	.
COc1ccc(N2C(=O)CC(N(CCc3ccc(OC)c(OC)c3)C(=O)c3ccccc3)C2=O)cc1 (centres undefined)	-11.0	5.2*	-0.1	2.8	-0.2	-6.9
COC(=O)c1c(NC(=S)Nc2ccccc2)sc(Cc2ccccc2)c1C	6.5	0.7	0.1	-3.7	.	.
Cc1cc2nc(-c3cc(NC(=O)c4cccnc4)ccc3Cl)oc2cc1C	-3.3	5.3*	-0.2	-9.4	0.1	13.2
CCOC(=O)C(=O)NCC1CCCN1S(=O)(=O)c1cccs1 (centres undefined)	17.3	-1.1	0.1	2.1	.	.
CC1CCc2c(sc(N3C(=O)c4ccc(C(=O)c5ccccc5)cc4C3=O)c2C#N)C1 (centres undefined)	11.2	-1.9	0.2	9.2	.	.
COc1cc(C(=O)Nc2nnc(SCC(=O)Nc3ccc(F)cc3)s2)cc(OC)c1OC	-1.3	-0.8	0.1	4.4	.	.
COc1ccc2c(c1)OC[C@@H](Cc1ccc(OC)c(OC)c1)[C@@H]2O	-13.2	5.0*!	-0.1	-3.4	0.4	-0.6
CCOC(=O)c1oc2ccccc2c1NC(=O)C1COc2ccccc2O1 (centres undefined)	-0.1	5.5*	0.1	10.4	-0.1	3.5
Cc1cc(OCCCN2CCCCCC2)ccc1[N+](=O)[O-]	45.5	-0.6	0.1	-0.7	.	.
CCCCCn1c(SCC(=O)c2ccc(Cl)cc2)nc2cc(C(=O)NCc3ccco3)ccc2c1=O	1.8	0.4	0.0	-4.8	.	.
C=CCOc1ccccc1CNc1cccc(C(=O)O)c1	16.7	-2.0	0.4	2.0	.	.
O=[N+]([O-])c1cc(CNCc2ccccc2)ccc1N1CCCCC1	43.6	5.6*	-0.4	-45.2	0.9	6.0
CC1=C(C#N)C(=O)N(C)C(=O)/C1=C/c1ccc(-c2cccc(Cl)c2C)o1	-12.3	5.0*	-0.6	-1.4	-0.5	-6.0
O=C(Nc1ccc2oc(-c3ccc(Br)cc3)nc2c1)c1cc([N+](=O)[O-])ccc1Cl	15.8	6.6*	1.2	-7.5	-0.4	3.4
SMILES	MITF inh	GPR151 ag	FBW7 act	TEAD-YAP block	GPR151 confirm	GPR119 ag
COc1cccc(CN2CCN(C(=O)c3cc(OC)cc(OC)c3)CC2)c1	42.7	-1.3	-0.3	-4.5	.	.
Cc1ccccc1NC(=O)Nc1ccccc1C	-9.8	0.5	0.2	-10.9	.	.
CC1=C(C(=O)Nc2nc3ccccc3s2)C(c2ccc(C)cc2)C2=C(CC(C)(C)CC2=O)N1 (centres undefined)	-4.2	6.5*	0.4	14.9	0.9	17.8
CCOc1ccc(-c2nc(NC(C)=O)c3c(=O)oc4c(OC)cccc4c3n2)cc1	-0.2	9.2*	-0.2	7.7	0.7	11.9
COc1cc(/C=C/c2[nH]c(=O)[nH]c(=O)c2[N+](=O)[O-])cc(Cl)c1O	11.4	-0.2	-0.2	2.2	.	.
CCOC(=O)c1c(NC(=O)Nc2ccc(Cl)cc2)sc2c1CC(C)(C)OC2	-9.4	5.2*	-0.1	-9.8	1.6	8.2
COc1ccc(NC(=O)N2CCN(C/C=C/c3ccccc3)CC2)cc1OC	13.3	14.4*	-0.2	11.9	-0.5	-8.7
CCCCCCCC1CCc2nc(-c3ccc(F)cc3)ccc2C1 (centres undefined)	-6.5	-1.3	0.1	-8.3	.	.
CCOC(=O)N1CCC(NC(=O)c2ccc(CSCc3c(F)cccc3Cl)o2)CC1	-17.2	5.3*	-0.1	0.6	-1.7	4.1
CC1=C(C(=O)CN2CCN(c3ccccc3)CC2)N2C=CC=CC2N1 (centres undefined)	5.0	9.2*	-0.1	7.2	0.8	6.7
COCCn1c(SCC#N)nnc1-c1cnccn1	-3.1	0.5	0.1	1.0	.	.
O=C1CC(C(=O)Nc2nc3ccc(Cl)cc3s2)c2ccccc21 (centres undefined)	-0.7	1.6	-0.2	-1.8	.	.
CC(=O)c1ccc(Nc2nc3ccccc3n3c(C)nnc23)cc1	3.4	7.3*	-0.1	11.6	0.7	0.1
N#C/C(=C\c1ccc(-c2ccc(F)cc2)o1)C(=O)NCC1CCCO1 (centres undefined)	-3.3	5.5*	0.0	1.3	-0.7	2.2
COC(=O)C1CN(c2cccc(Cl)c2)N=C1C(C)=O (centres undefined)	10.4	0.0	0.0	-5.3	.	.
Nc1ccc(O)c(-c2nc3cc(Cl)ccc3o2)c1	4.3	-1.7	0.0	-42.9	.	.
O=C(CNC(=O)c1ccc(Br)cc1)OCC(=O)c1cccc([N+](=O)[O-])c1	7.7	0.2	1.5	16.3	.	.
CC1(C)CC(=O)C2=C(C1)OC(c1ccc(Cl)cc1Cl)C(C#N)=C2N (centres undefined)	-3.8	10.4*	0.2	8.3	0.9	11.1
Cc1nc(SCC(=O)O)cc(-c2ccccc2)n1	-14.4	5.0*	0.2	-4.6	-0.5	-2.2
CC1Cc2ccccc2N1C(=O)CNCCN(C)C (centres undefined)	-3.1	-0.3	-0.2	-6.7	.	.
COc1ccc2c(c1)O[C@H](c1ccc3c(c1)OCO3)C(OC(=O)N[C@H]1CCCc3ccccc31)C2=O (some centres undefined)	-20.6	5.3*	0.1	.	0.1	4.5
O=C(NCCCO)/C(=C/c1ccccc1F)NC(=O)c1ccccc1	-2.1	5.0*	0.0	5.1	0.1	6.1
